# Structures can show the parent of a compound that is named as a salt. ± gives the standard deviation of the averaged measurements.
# Test system: E. coli TESEC Alr+ wild-type control
# Experiment: growth (OD600 after 10 h); higher = more growth (less inhibition)
# Settings: compound 0.1 mM; raw OD600 reference: median of DMSO wells 0.49, cell-free background 0.052
# Method: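 TESEC Mtb Alr E. coli (ΔaraC ΔtolC ΔentC Δalr ΔdadX, arabinose-inducible Mtb Alr) or the Alr+ wild-type control strain, grown in defined M9-fructose medium without D-alanine in 96-well plates with Prestwick library compounds at 0.1 mM and 1% DMSO. Low Alr induction is 0.1 µM arabinose and high induction is 10 mM arabinose.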
row,SMILES,growth
1,CC12CC3CC(C)(C1)CC(N)(C3)C2 [Memantine Hydrochloride],0.503 ± 0.12
2,OCCN1CCN(CC/C=C2/c3ccccc3Sc3ccc(Cl)cc32)CC1 [Zuclopenthixol dihydrochloride],0.049 ± 0.0005
3,CCN(CC)CCOC(=O)C(c1ccccc1)c1ccccc1 [Adiphenine hydrochloride],0.494 ± 0.04
4,c1ccc(CN(CC2=NCCN2)c2ccccc2)cc1 [Antazoline hydrochloride],0.5 ± 0.083
5,Cc1scc2c1N(C(=O)CN1CCN(C)CC1)c1ccccc1NC2=O [Telenzepine dihydrochloride],0.545 ± 0.024
6,C[C@H](CCC(=O)O)[C@H]1CC[C@H]2[C@@H]3C(=O)C[C@@H]4CC(=O)CC[C@]4(C)[C@H]3CC(=O)[C@]12C [Dehydrocholic acid],0.569 ± 0.034
7,Clc1ccc2c(c1)C(N1CCNCC1)=Nc1ccccc1O2 [Amoxapine],0.43 ± 0.061
8,C=C1c2cccc(O)c2C(O)=C2C(=O)[C@]3(O)C(O)=C(C(N)=O)C(=O)[C@@H](N(C)C)[C@@H]3[C@@H](O)[C@H]12 [Methacycline hydrochloride],0.0598 ± 0.0011
9,CCN(CC)CCOC(=O)C1(C2CCCCC2)CCCCC1 [Dicyclomine hydrochloride],0.46 ± 0.008
10,Cc1oncc1C(=O)Nc1ccc(C(F)(F)F)cc1 [Leflunomide],0.3131 ± 0.0014
11,C/C=C(/C(=C/C)c1ccc(O)cc1)c1ccc(O)cc1 [Dienestrol],0.139 ± 0.14
12,CC(=O)N[C@@H](CC(C)C)C(=O)O [N-Acetyl-L-leucine],0.637 ± 0.023
13,CC(C)OC(=O)CCC/C=C\C[C@@H]1[C@@H](CC[C@@H](O)CCc2ccccc2)[C@H](O)C[C@@H]1O [Latanoprost],0.195 ± 0.059
14,OCCOCCN1CCN(C2=Nc3ccccc3Sc3ccccc32)CC1 [Quetiapine hemifumarate],0.486 ± 0.019
15,CN(C)C(=O)C(CCN1CCC(O)(c2ccc(Cl)cc2)CC1)(c1ccccc1)c1ccccc1 [Loperamide hydrochloride],0.0784 ± 0.034
16,NC(=O)N1c2ccccc2CC(=O)c2ccccc21 [Oxcarbazepine],0.601 ± 0.13
17,O=C(O)CCNC(=O)c1ccc(/N=N/c2ccc(O)c(C(=O)O)c2)cc1 [Balsalazide Sodium],0.465 ± 0.057
18,NC(CO)C(=O)NNCc1ccc(O)c(O)c1O (stereo not given) [Benserazide hydrochloride],0.465 ± 0.036
19,NS(=O)(=O)c1cc2c(cc1Cl)N=CNS2(=O)=O [Chlorothiazide],0.494 ± 0.032
20,Nc1ccn([C@H]2CC[C@@H](CO)O2)c(=O)n1 [Zalcitabine],0.4783 ± 0.0003

row,SMILES,growth
1,N=C(N)NC(=O)Cc1c(Cl)cccc1Cl [Guanfacine hydrochloride],0.485 ± 0.018
2,CN(C)CCN(Cc1cccs1)c1ccccn1 [Methapyrilene hydrochloride],0.644 ± 0.021
3,N=C(N)NCCN1CCCCCCC1 [Guanethidine sulfate],0.468 ± 0.04
4,CN1CCC(=C2c3ccccc3Sc3ccccc32)CC1 [Pimethixene maleate],0.0544 ± 0.0021
5,CC(C)[C@H](N)C(=O)OCCOCn1cnc2c(=O)nc(N)[nH]c21 [Valacyclovir hydrochloride],0.533 ± 0.17
6,CCOc1cc(CC(=O)N[C@@H](CC(C)C)c2ccccc2N2CCCCC2)ccc1C(=O)O [Repaglinide],0.482 ± 0.005
7,NCCc1ccc(O)c(O)c1 [Dopamine hydrochloride],0.624 ± 0.051
8,Fc1ccc([C@@H]2CCNC[C@H]2COc2ccc3c(c2)OCO3)cc1 [Paroxetine Hydrochloride],0.444 ± 0.026
9,CC(C)[N+](C)(CCOC(=O)C1c2ccccc2Oc2ccccc21)C(C)C [Propantheline bromide],0.644 ± 0.057
10,Cc1ccc(Cl)c(Nc2ccccc2C(=O)O)c1Cl [Meclofenamic acid sodium salt monohydrate],0.139 ± 0.011
11,Cc1ccc2c(c1)c1c3n2CCNC3CCC1 (stereo not given) [Pirlindole mesylate],0.485 ± 0.052
12,CC(=O)N[C@@H](CC(=O)N[C@@H](CCC(=O)O)C(=O)O)C(=O)O [Spaglumic acid],0.522 ± 0.037
13,CCCN[C@H]1CCc2nc(N)sc2C1 [Pramipexole dihydrochloride],0.64 ± 0.0092
14,CN(C)CCOC(C)(c1ccccc1)c1ccccn1 (stereo not given) [Doxylamine succinate],0.51 ± 0.06
15,CCOC(=O)Nc1ccc2c(c1)N(C(=O)CCN1CCOCC1)c1ccccc1S2 [Moricizine hydrochloride],0.354 ± 0.0077
16,CCn1cc(C(=O)O)c(=O)c2cnc(N3CCCC3)nc21 [Piromidic acid],0.144 ± 0.003
17,COc1ccc(C(Cl)=C(c2ccc(OC)cc2)c2ccc(OC)cc2)cc1 [Chlorotrianisene],0.469 ± 0.025
18,O=C1OC(CN2CCOCC2)CN1/N=C/c1ccc([N+](=O)[O-])o1 (stereo not given) [Furaltadone hydrochloride],0.05647 ± 0.00045
19,Nc1nc(/C(=C/CC(=O)O)C(=O)N[C@@H]2C(=O)N3C(C(=O)O)=CCS[C@H]23)cs1 [Ceftibuten],0.252 ± 0.016
20,CC=C(C)C(=O)OC1C(OC(C)=O)C2(CO)C(O)CC3(C)C(=CCC4C5(C)CCC(OC6OC(C(=O)O)C(OC7OC(CO)C(O)C(O)C7O)C(O)C6OC6OC(CO)C(O)C(O)C6O)C(C)(CO)C5CCC43C)C2CC1(C)C (stereo not drawn) [Beta-Escin],0.438 ± 0.02
